This passage reports growth inhibition results from PubChem BioAssay (NCI).

The panel holds about 79,000 compounds, 15% with a hit somewhere; the sample as a whole holds those more often. Values without a mark were called inactive. The source made the active and inactive calls. Cut-off read from the data, not from the text of the source: active = growth inhibition above about 70%; inactive = the rest.

A short description of assay [1]: NCI Yeast Anticancer Drug Screen. Data for the rad50 strain (AID 155).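 Note: 0% = growth of vehicle-only cultures of the same strain.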 As to conditions: S. cerevisiae rad50 strain growth inhibition; at 50.0 µM; hits give high values. An outline of the steps: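 Vehicle-treated cultures provide the reference for the growth inhibition reported for compound-exposed, repair-deficient yeast.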
Assay [2] is described as follows: NCI Yeast Anticancer Drug Screen. Data for the mec2-1 strain (AID 157). As to conditions: S. cerevisiae mec2-1 strain, at 50.0 µM, hits give high values. The method in brief:
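Test agents were screened against the mec2-1 yeast strain, with defined DNA repair or cell cycle alteration. Growth was scored as inhibition against vehicle-only controls.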

Assay [3] can be described thus: NCI Yeast Anticancer Drug Screen. Data for the sgs1 mgt1 strain (AID 161).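 Note: 0% = growth of cultures given vehicle only.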 As to conditions: S. cerevisiae sgs1 mgt1 strain, at 50.0 µM, hits give high values. An outline of the steps: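 Read-out: growth inhibition vs vehicle controls. Cells: mutant yeast strain deficient in DNA damage repair.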
Assay [4] in a line: NCI Yeast Anticancer Drug Screen. Data for the cln2 rad14 strain (AID 165).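 Note: 0% = growth equal to vehicle treated cultures.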 As to conditions: S. cerevisiae cln2 rad14 strain, at 50.0 µM, hits give high values. An outline of the steps: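 Growth of compound-exposed yeast (cln2 rad14 genotype) measured and expressed as inhibition relative to vehicle.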
The nature of assay [5]: NCI Yeast Anticancer Drug Screen. Data for the bub3 strain (AID 167). As to conditions: S. cerevisiae bub3 mutant strain, at 50.0 µM, hits give high values. The method in brief:
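Mutant yeast screening strain plus compound; vehicle-treated cultures serve as the 0% inhibition reference.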

A short description of assay [6]: NCI Yeast Anticancer Drug Screen. Data for the mlh1 rad18 strain (AID 175). As to conditions: S. cerevisiae mlh1 rad18 strain growth inhibition; at 50.0 µM; hits give high values. An outline of the steps:
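In this whole-cell yeast screen, a strain with altered DNA damage repair is challenged with compound, and its growth is measured against matched vehicle-treated controls.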

Turning to `Nc1ccc(S(=O)(=O)O)cc1N`, the growth inhibition in assay [1] was -15.3%; in assay [2] it was -11.1%; in assay [3], -8%; in assay [4], -19.5%; in assay [5] it was 2.95%; in assay [6], -4.5%.
`Cc1c(-c2ccccc2)c(=O)oc2ccc(Cl)cc12`: the growth inhibition in assay [1] was -34%; in assay [2] it was -8.5%; in assay [3] it was 1.1%; in assay [4], -9.85%; in assay [5], -14.9%; in assay [6] it was -15.2%.
With `CCCCN=C(N)N=C(N)N`, the growth inhibition in assay [1] was 6.7%; in assay [2], 2.75%; in assay [3], 0.75%; in assay [4], -7.45%; in assay [5] it was -5.15%; in assay [6] it was 4.05%.
Consider `O=[N+]([O-])c1cc(/C=N\NS(=O)(=O)c2ccc(Cl)cc2)c(O)c([N+](=O)[O-])c1`, for which the growth inhibition in assay [1] was 26.9%; in assay [2], 7.2%; in assay [3] it was 3.9%; in assay [4], -1.35%; in assay [5], 8.75%; in assay [6] it was 8.6%.
For `COC1=NCc2ccccc2-c2ccccc21`, the growth inhibition was -16.1% in assay [1]; -21.2% in assay [2]; -17.9% in assay [3]; 8.55% in assay [4]; 27.5% in assay [5]; -28.9% in assay [6].
Regarding `Cc1ccccc1NC(=S)N1CCOCC1`, the growth inhibition in assay [1] is -4.55%; in assay [2], 14.4%; in assay [3], -10.8%; in assay [4], -68.6%; in assay [5] it was 14.2%; in assay [6], -6.35%.
As to `CCN(CC)Cc1cc(OC(=O)c2cc(OC)c(OC)c(OC)c2)cc(C(=O)OC)c1`, the growth inhibition in assay [1] was 3.2%; in assay [2], 3.7%; in assay [3] it was -19.1%; in assay [4] it was -32%; in assay [5], 8.5%; in assay [6], -10.3%.
As to `CCOC(=O)c1ccc2c(c1)Cc1c-2cc(Br)c(N)c1Br`, the growth inhibition in assay [1] was 78.5% (active); in assay [2], 3.1%; in assay [3], 45%; in assay [4], 9.15%; in assay [5] it was 18.4%; in assay [6], 47%.
Consider `Oc1ccc2nccnc2c1`, for which the growth inhibition in assay [1] is 10.1%; in assay [2] it was 1.6%; in assay [3], 10.2%; in assay [4] it was -1.6%; in assay [5], 3.6%; in assay [6], 13.1%.
In the case of `N/N=C/c1cccn1-c1ccccc1Cl`, the growth inhibition in assay [1] was 33.8%; in assay [2] it was 15.3%; in assay [3] it was 26.9%; in assay [4], 0.35%; in assay [5] it was 28.2%; in assay [6], 14.8%.
Turning to `CC(=O)Oc1ccccc1[C@H]1CC(=O)C[C@H](c2ccccc2OC(C)=O)C12C(=O)c1ccccc1C2=O`, the growth inhibition in assay [1] is -12.8%; in assay [2] it was -18.4%; in assay [3], -7.55%; in assay [4], 30.1%; in assay [5], -17.4%; in assay [6], 9.3%.
On to `CC(=O)Nc1ccc(S(=O)(=O)NC2(C)C(=O)N(C)C(=O)N(C)C2=O)cc1`, for which the growth inhibition was 32.2% in assay [1]; 15.2% in assay [2]; 14.2% in assay [3]; 17.5% in assay [4]; 3.15% in assay [5]; 27.7% in assay [6].
Regarding `Cc1[nH]c(=O)[nH]c(=O)c1/C=C/C(=O)NC(CO)CS(=O)CS(C)=O` (stereo not given), the growth inhibition in assay [1] was 3.85%; in assay [2], -11.2%; in assay [3], 9.75%; in assay [4] it was 13.1%; in assay [5] it was 5.6%; in assay [6] it was -10.4%.
In the case of `ON1c2ccc3ccccc3c2C=CC1(c1ccccc1)c1ccccc1`, the growth inhibition in assay [1] was -12.7%; in assay [2] it was -2.75%; in assay [3], -12.6%; in assay [4], 23.2%; in assay [5] it was 16.5%; in assay [6], 10.9%.
Turning to `O/N=C/c1cc2c(cc1Br)OCO2`, the growth inhibition in assay [1] was -4.2%; in assay [2], -9.9%; in assay [3], -18.9%; in assay [4] it was -9.75%; in assay [5], -16.9%; in assay [6], -17.6%.
With `O=C(CNC(=O)c1ccccc1)NCS(=O)(=O)O`, the growth inhibition was 12.2% in assay [1]; -3.6% in assay [2]; 19% in assay [3]; 14.7% in assay [4]; 19.2% in assay [5]; 11.3% in assay [6].
Turning to `Cc1ncc([N+](=O)[O-])n1CCNS(=O)(=O)CCCn1ccnc1[N+](=O)[O-]`, the growth inhibition was -4.85% in assay [1]; -17.1% in assay [2]; -18.9% in assay [3]; -25.7% in assay [4]; -18.5% in assay [5]; -58.7% in assay [6].
Take `O=C(Nc1ccc(C(=O)O)cc1)Nc1nccs1`: the growth inhibition in assay [1] was 16.9%; in assay [2], 6.5%; in assay [3], 18%; in assay [4] it was -16.7%; in assay [5], 7.2%; in assay [6], 43.7%.
For `CCC(C(=O)O)c1cccc2c(C)ccc(C)c12` (stereo not given), the growth inhibition in assay [1] was 8.25%; in assay [2], 3.55%; in assay [3], 21.4%; in assay [4], 23.2%; in assay [5] it was 7.7%; in assay [6], 8.15%.
Regarding `CCS(=O)c1ncc2cnccn12` (stereo not given), the growth inhibition in assay [1] is 2.35%; in assay [2], 1.3%; in assay [3], 15.4%; in assay [4] it was -17.8%; in assay [5] it was 8.3%; in assay [6], -18.8%.
